From the supplement of paper PMC8285479
Where a name gives a salt, the structure may show the parent alone. ± gives the standard deviation of the averaged measurements. Over roughly 1,900 compounds, “normalised cell viability (NPI; 0 = phenylarsine oxide control, 1 = DMSO control)” has its median near 1; the lowest 2% begin near 0.039. The sample as a whole holds a higher share of the lowest values than the screen did.

Tested on: NCI-H1944
Assay: normalised cell viability (NPI; 0 = phenylarsine oxide control, 1 = DMSO control) (fraction of DMSO control); NCI-H1944 is a non-small cell lung cancer line; higher = more viable cells (less compound toxicity)
Conditions: 6 days
[1] = glucocorticoid arm: hydrocortisone 2.75 uM co-treatment, compound 1 µM
[2] = glucocorticoid arm: hydrocortisone 2.75 uM co-treatment, compound 5 µM
[3] = glucocorticoid arm: hydrocortisone 2.75 uM pre-treated 2 days and continued, compound 1 µM
[4] = glucocorticoid arm: hydrocortisone 2.75 uM pre-treated 2 days and continued, compound 5 µM
[5] = glucocorticoid arm: vehicle, compound 1 µM
[6] = glucocorticoid arm: vehicle, compound 5 µM
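Further: CTB read-out in 384-well plates, triplicate wells, NPI normalised per plate against 1 µM phenylarsine oxide (0) and 0.1% DMSO (1) controls.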

| SMILES | normalised cell viability [1] | normalised cell viability [2] | normalised cell viability [3] | normalised cell viability [4] | normalised cell viability [5] | normalised cell viability [6] |
| --- | --- | --- | --- | --- | --- | --- |
| CC(C)NCC(O)c1ccc(O)c(O)c1 (racemic) [(±)-Isoproterenol hydrochloride] | 1.01 ± 0.011 | 1.03 ± 0.042 | 1.01 | 1.04 ± 0.064 | 0.99967 ± 0.00058 | 1.02 ± 0.021 |
| N[C@@H](CCCC(=O)O)C(=O)O [L-2-aminoadipic acid] | 0.9947 ± 0.0055 | 0.991 ± 0.015 | 0.997 ± 0.013 | 0.97 ± 0.018 | 0.979 ± 0.014 | 0.9823 ± 0.0067 |
| NC(=O)Nc1cc(-c2cccc(F)c2)sc1C(=O)N[C@H]1CCCNC1 | 0.65 ± 0.013 | 0.45 ± 0.024 | 0.93 ± 0.021 | 0.7733 ± 0.0071 | 0.338 ± 0.012 | 0.158 ± 0.015 |
| O=C(NC1CCNCC1)c1n[nH]cc1NC(=O)c1c(Cl)cccc1Cl | 0.225 ± 0.03 | 0.0298 ± 0.0013 | 0.349 ± 0.039 | 0.149 ± 0.015 | 0.0396 ± 0.029 | 0.0072 ± 0.00086 |
| CN1CCN(C(=O)c2cc3cc(Cl)ccc3[nH]2)CC1 | 1.027 ± 0.0058 | 1.023 ± 0.0058 | 1.013 ± 0.0058 | 1.03 ± 0.021 | 1.007 ± 0.0058 | 1.01 ± 0.01 |
| CN1CCCN(C(=O)c2cccc(-c3ccc(/C=C4/C(=O)Nc5ccc(Cl)cc54)o3)c2)CC1 | 0.717 ± 0.032 | 0.214 ± 0.24 | 0.937 ± 0.021 | 0.887 ± 0.059 | 0.282 ± 0.017 | 0.00113 ± 0.00047 |
| Cc1[nH]c(/C=C2\C(=O)Nc3ccc(S(=O)(=O)N(C)c4cccc(Cl)c4)cc32)c(C)c1C(=O)N1CCN(C)CC1 | 0.9913 ± 0.0072 | 0.986 ± 0.012 | 1.003 ± 0.0058 | 0.989 ± 0.014 | 0.969 ± 0.01 | 0.849 ± 0.036 |
| NC1(Cc2ccc(Cl)cc2)CCN(c2ncnc3[nH]ccc23)CC1 | 0.901 ± 0.034 | 0.602 ± 0.08 | 0.934 ± 0.014 | 0.68 ± 0.045 | 0.9813 ± 0.0087 | 0.827 ± 0.068 |
| CC1(C)CCC(NC(=O)[C@@H](N)CCC(=O)O)CC1 | 0.979 ± 0.013 | 0.975 ± 0.016 | 0.999 ± 0.011 | 0.982 ± 0.046 | 0.9703 ± 0.0085 | 0.985 ± 0.012 |
| CC(C)(C(=O)O)c1ccc(C(O)CCCN2CCC(C(O)(c3ccccc3)c3ccccc3)CC2)cc1 (stereo unspecified) [Fexofenadine HCl] | 1.03 ± 0.01 | 1.02 ± 0.021 | 1.037 ± 0.0058 | 1.05 ± 0.011 | 0.999 ± 0.011 | 0.998 ± 0.01 |
| OC(CCN1CCCCC1)(c1ccccc1)C1CCCCC1 (racemic) [DL-Trihexyphenidyl hydrochloride] | 0.99967 ± 0.00058 | 0.998 ± 0.013 | 1.03 ± 0.021 | 1.02 ± 0.011 | 0.995 ± 0.007 | 1.001 ± 0.0085 |
| CC(C)(C)c1ccc(C(O)CCCN2CCC(C(O)(c3ccccc3)c3ccccc3)CC2)cc1 (stereo unspecified) [Terfenadine] | 0.997 ± 0.0027 | 0.9833 ± 0.0051 | 1.03 ± 0.017 | 1.03 ± 0.017 | 0.9927 ± 0.006 | 0.0387 ± 0.043 |
| CC(C)(C(=O)O)c1ccc(C(O)CCCN2CCC(C(O)(c3ccccc3)c3ccccc3)CC2)cc1 (stereo unspecified) [Fexofenadine hydrochloride] | 1.006 ± 0.0069 | 1 ± 0.013 | 0.997 ± 0.013 | 0.99 ± 0.01 | 1.003 ± 0.0058 | 0.9967 ± 0.0035 |
| COc1ccc2c3n(c(=NC(=O)c4cccnc4)nc2c1OC)CCN3 | 0.911 ± 0.004 | 0.628 ± 0.018 | 0.901 ± 0.012 | 0.663 ± 0.033 | 0.9907 ± 0.0049 | 0.85 ± 0.029 |
| O=C(Nc1cccc(Nc2ncc(Br)c(NCCc3cnc[nH]3)n2)c1)N1CCCC1 | 0.955 ± 0.015 | 0.805 ± 0.016 | 0.939 ± 0.0062 | 0.859 ± 0.02 | 0.917 ± 0.0095 | 0.635 ± 0.029 |
| CCCn1c(=O)c2[nH]c(-c3ccc(S(=O)(=O)O)cc3)nc2n(CCC)c1=O [1,3-Dipropyl-8-p-sulfophenylxanthine] | 0.9873 ± 0.0049 | 0.99 ± 0.01 | 0.994 ± 0.01 | 0.986 ± 0.034 | 0.996 ± 0.016 | 0.996 ± 0.0061 |
| Cc1cc(N)c2ccccc2[n+]1CCCCCCCCCC[n+]1c(C)cc(N)c2ccccc21 [Dequalinium chloride hydrate] | 0.888 ± 0.026 | 0.0383 ± 0.0062 | 0.963 ± 0.016 | 0.0385 ± 0.0016 | 0.991 ± 0.013 | 0.00579 ± 0.0022 |
| OC[C@H]1O[C@@H](n2cnc3c2N=CNC[C@H]3O)C[C@@H]1O [Pentostatin] | 1.02 ± 0.011 | 1.01 ± 0.022 | 1.03 ± 0.011 | 1.04 ± 0.01 | 1.013 ± 0.0058 | 1.01 ± 0.011 |
| N[C@@H](Cc1ccc(O)c(I)c1)C(=O)O [3-Iodo-L-tyrosine] | 0.982 ± 0.01 | 0.973 ± 0.035 | 0.991 ± 0.006 | 0.996 ± 0.066 | 0.999 ± 0.011 | 0.998 ± 0.01 |
| N[C@H](CO)C(=O)O [D-Serine] | 1.013 ± 0.0058 | 1.04 ± 0.06 | 0.896 ± 0.27 | 1.02 ± 0.01 | 1.02 | 1.017 ± 0.0058 |
| CN1CCc2cc(O)c(O)cc2C(c2ccccc2)C1 (stereo unspecified) | 1 ± 0.0087 | 1.02 ± 0.022 | 0.876 ± 0.23 | 1.01 ± 0.02 | 1.02 | 1.023 ± 0.0058 |
| CCCS(=O)(=O)Nc1ccc(F)c(C(=O)c2c[nH]c3ncc(-c4ccc(Cl)cc4)cc23)c1F [vemurafenib] | 1.04 ± 0.011 | 1.14 ± 0.02 | 1.03 ± 0.01 | 1.08 ± 0.01 | 1.01 ± 0.01 | 1.037 ± 0.0058 |
| CCCS(=O)(=O)Nc1ccc(F)c(C(=O)c2c[nH]c3ncc(-c4ccc(Cl)cc4)cc23)c1F [Vemurafenib (PLX4032)] | 1.05 ± 0.011 | 0.997 ± 0.029 | 1.03 | 1.01 ± 0.026 | 1.017 ± 0.0058 | 1.007 ± 0.0058 |
| COc1cc2nccc(Oc3ccc(NC(=O)Nc4ccc(F)cc4F)c(F)c3)c2cc1OC | 1.05 ± 0.011 | 1.06 ± 0.01 | 1.037 ± 0.0058 | 1.04 ± 0.021 | 1.003 ± 0.0063 | 1.013 ± 0.0058 |
| COc1ncc(-c2ccc3nccc(-c4ccnnc4)c3c2)cc1NS(=O)(=O)c1ccc(F)cc1F | 0.264 ± 0.0058 | 0.231 ± 0.027 | 0.365 ± 0.025 | 0.249 ± 0.02 | 0.0495 ± 0.0081 | 0.0214 ± 0.0013 |
| Nc1ncnc2c1ncn2[C@@H]1O[C@@H]2COP(=O)(O)O[C@H]2[C@H]1O [Adenosine 3',5'-cyclic monophosphate] | 0.986 ± 0.014 | 0.9813 ± 0.007 | 0.998 ± 0.011 | 0.965 ± 0.019 | 0.991 ± 0.016 | 0.9797 ± 0.0074 |
